PubChem BioAssay (EPA / NIEHS)
Inconclusive results are not listed. The source made the active and inactive calls. Rule for the calls, unless noted: active = hit-call score of the fitted dose curve at least 0.9, where 1 is the maximum; inactive = score below 0.9.

Tests used:
[1] = ACEA_ER_80hr: ACEA Biosciences xCELLigence Real-Time Cell Analysis on Estrogen Receptor Agonism for Proliferation (AID 2282667; active = hit-call score of the fitted dose curve at least 0.9, where 1 is the maximum); settings: T47D proliferation, impedance (xCELLigence), 80 h
Summary of the method: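 Impedance readout (RT-CES) of T47D proliferation at 80 h post-dose; gain of signal vs DMSO baseline. Compounds: 8 conc, 1:4 serial, top 100 uM final, ≤0.5% DMSO; biological duplicate.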

[2] = ATG_CRE_CIS: Attagene CIS-FACTORIAL HepG2 Assay for human cAMP Responsive Element (CRE) binding protein 3 (AID 2282926); settings: HepG2 CRE cis-reporter, Attagene multiplexed mRNA; actives raise or lower the signal
Summary of the method: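 Readout: fluorescently labelled reporter transcripts resolved by capillary electrophoresis after RT-PCR, taken 24 h post-dosing in transfected HepG2. Endogenous transcription factor activity drives each cis-element reporter; gain or loss of signal fitted relative to DMSO control.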

[3] = target: Aryl hydrocarbon receptor (Homo sapiens) (UniProt P35869); experiment: ATG_Ahr_CIS: Attagene CIS-FACTORIAL HepG2 Assay for human Aryl Hydrocarbon Receptor (Ahr) (AID 2282930); settings: HepG2 AhR cis-factorial reporter transcription; actives raise or lower the signal
Summary of the method: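 Reporter mRNA levels, quantified by RT-PCR and fluorescent capillary electrophoresis, reflect endogenous AhR transcriptional activity in HepG2 cells carrying transfected cis-promoter reporter constructs. Readout at 24 h post-dose; gain or loss fitted against DMSO baseline.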

[4] = ATG_AP_1_CIS: Attagene CIS-FACTORIAL HepG2 Assay for human Activator Protein 1 (AP-1) (AID 2282931); settings: HepG2 Attagene cis-factorial AP-1 reporter mRNA; actives raise or lower the signal
Summary of the method: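 Endogenous transcription-factor activity in human HepG2 liver cells is read through a cis-promoter reporter transcript, sampled 24 h after dosing. Detection uses RT-PCR with capillary electrophoresis; values come from bidirectional fitting relative to DMSO.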

[5] = ATG_AP_2_CIS: Attagene CIS-FACTORIAL HepG2 Assay for human Activator Protein 2 (AP-2) (AID 2282932); settings: HepG2 AP-2 cis-reporter, Attagene transcription factor profiling; actives raise or lower the signal
Summary of the method: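 Endogenous transcription factor activity is reported through transfected multiplex reporter constructs in HepG2, after 24 h of compound exposure. Transcripts were quantified by RT-PCR and capillary electrophoresis of fluorescent fragments. Bidirectional fit against DMSO.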

[6] = ATG_BRE_CIS: Attagene CIS-FACTORIAL HepG2 Assay for human Bone Morphogenetic Protein (BMP) Response Element (BRE) (AID 2282933); settings: HepG2 BMP response element reporter, Attagene transcription factor profiling; actives raise or lower the signal
Summary of the method: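 Gain- or loss-of-signal was derived by bidirectional fitting against DMSO controls. The signal came from reporter mRNA, measured by RT-PCR and capillary electrophoresis, in HepG2 cells transiently carrying multiple reporter units and dosed for 24 h.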

[7] = target: Retinoic acid receptor alpha (Homo sapiens) (UniProt P10276); experiment: ATG_DR5_RAR_CIS: Attagene CIS-FACTORIAL HepG2 Assay for human Retinoic Acid Receptor Alpha (RARE), DR5 submotif (AID 2282934); settings: HepG2 Attagene cis-factorial RARE DR5 reporter, mRNA; actives raise or lower the signal
Summary of the method: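 Reporter transcripts from a DR5-regulated unit, measured via RT-PCR plus capillary electrophoresis, reflect endogenous RAR activity in transiently transfected human HepG2 liver cells. Exposure lasted 24 h; gain or loss of signal scored against DMSO.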

[8] = target: Transcription factor E2F1 (Homo sapiens) (UniProt Q01094); experiment: ATG_E2F_CIS: Attagene CIS-FACTORIAL HepG2 Assay for human E2F Transcription Factor 1 (AID 2282935); settings: HepG2 Attagene cis-reporter, E2F reporter RNA transcripts; actives raise or lower the signal
Summary of the method: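 Gain or loss of reporter transcript, fitted against DMSO, reflects E2F1-driven transcription. Transiently transfected HepG2 dosed 24 h before RNA isolation. Quantified by fluorescent RT-PCR products separated by capillary electrophoresis.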

[9] = ATG_M_61_CIS: Attagene CIS-FACTORIAL HepG2 Assay for M61 Transcription Factor (Internal Marker) (AID 2282937); settings: HepG2 Attagene CIS-FACTORIAL M61 internal marker reporter; actives raise or lower the signal
Summary of the method: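 Cells were transfected with reporter units under cis-regulatory promoters, treated with chemicals for 24 h, then lysed for RNA. Reporter transcripts were quantified by RT-PCR and capillary electrophoresis, and activity was fitted bidirectionally against DMSO.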

[10] = ATG_EGR_CIS: Attagene CIS-FACTORIAL HepG2 Assay for human Early Growth Response 1 (EGR1) (AID 2282938); settings: HepG2 Attagene CIS-FACTORIAL EGR reporter mRNA; actives raise or lower the signal
Summary of the method: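 Endogenous TF activity in HepG2 liver cells was gauged through cis-promoter reporter constructs transiently transfected. After 24 h dosing, reporter mRNA was quantified by RT-PCR and capillary electrophoresis, and curves fitted in both directions versus DMSO.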

[11] = ATG_Ets_CIS: Attagene CIS-FACTORIAL HepG2 Assay for human Erythroblast Transformation Specific (ETS) (AID 2282941); settings: HepG2 ETS cis-reporter transcription, actives raise or lower the signal
Summary of the method: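 RT-PCR/capillary electrophoresis fluorescence read-out of reporter mRNA; HepG2 transient multi-reporter transfection; 24 h compound exposure; gain or loss of signal fitted bidirectionally relative to DMSO.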

[12] = ATG_FoxO_CIS: Attagene CIS-FACTORIAL HepG2 Assay for human Forkhead box O (FoxO) (AID 2282943); settings: HepG2 Attagene cis-reporter, FoxO element, mRNA; actives raise or lower the signal
Summary of the method: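 Endogenous transcription factor activity read from multiplexed cis-promoter reporter transcripts in transiently transfected HepG2, 24 h after dosing. Reporter RNA measured via RT-PCR plus capillary electrophoresis of FAM-labeled products; gain or loss relative to DMSO.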

[13] = ATG_GATA_CIS: Attagene CIS-FACTORIAL HepG2 Assay for human GATA Binding Protein (AID 2282944); settings: HepG2 GATA cis-element reporter, Attagene multiplex mRNA; actives raise or lower the signal
Summary of the method: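 DMSO serves as negative control and baseline for bidirectional fitting of reporter mRNA changes. HepG2 cells bearing transiently transfected cis-promoter reporters were exposed 24 h; transcripts detected via RT-PCR and capillary electrophoresis.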

[14] = ATG_CMV_CIS: Attagene CIS-FACTORIAL HepG2 Assay for human CMV (Internal Marker) (AID 2282928); settings: HepG2 CMV promoter reporter, transcription factor profiling; actives raise or lower the signal;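 note: endpoint acts as a background internal control marker rather than a target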
Summary of the method: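 Readout: fluorescent reporter cDNA fragments separated by capillary electrophoresis after RT-PCR and HpaI cut. Cells: HepG2 carrying transfected cis-promoter reporter constructs, dosed 24 h. Endpoint serves as background internal-marker control, fit bidirectionally versus DMSO.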

[15] = ATG_DR4_LXR_CIS: Attagene CIS-FACTORIAL HepG2 Assay for human Liver X Receptor (LXR), DR4 submotif (AID 2282929); settings: HepG2 Attagene DR4 cis-reporter, mRNA transcription; actives raise or lower the signal
Summary of the method: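 Cells were transfected with multiple reporter transcription units, exposed to chemicals for 24 hours, then lysed for RNA. Reporter mRNA induction was measured by RT-PCR with capillary electrophoresis detection and fitted in both directions relative to DMSO.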

[16] = ATG_E_Box_CIS: Attagene CIS-FACTORIAL HepG2 Assay for human Enhancer Box (E-box) (AID 2282936); settings: HepG2 E-box cis-reporter transcription, actives raise or lower the signal
Summary of the method: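 E-box-driven reporter transcripts measured in transiently transfected HepG2 after 24 h exposure: RNA reverse-transcribed, PCR-amplified, fluorescently labelled, digested and resolved by capillary electrophoresis. Gain or loss relative to DMSO.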

[17] = ATG_M_19_CIS: Attagene CIS-FACTORIAL HepG2 Assay for M19 Transcription Factor (Internal Marker) (AID 2282939); settings: HepG2 Attagene CIS-FACTORIAL M19 internal marker reporter; actives raise or lower the signal
Summary of the method: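 Following a 24 h exposure, RNA from transfected HepG2 cells was reverse-transcribed, PCR-amplified with reporter-specific primers, end-labelled with 6-FAM and HpaI-digested before capillary separation. Values represent gain or loss versus DMSO.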

[18] = ATG_ERE_CIS: Attagene CIS-FACTORIAL HepG2 Assay for Estrogen Response Element (ERE) (AID 2282940); settings: HepG2 ERE cis-reporter, Attagene RNA transcript; actives raise or lower the signal
Summary of the method: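 HepG2, transient cis-reporter units, 24 h exposure. RNA isolated, oligo(dT) RT, reporter-specific PCR, FAM extension, HpaI cut, CE detection. Gain/loss-of-signal vs DMSO.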

[19] = target: Hepatocyte nuclear factor 3-beta (Homo sapiens) (UniProt Q9Y261); experiment: ATG_FoxA2_CIS: Attagene CIS-FACTORIAL HepG2 Assay for human Forkhead box A2 (FOXA2) (AID 2282942); settings: HepG2 cis-reporter transcription factor activity, 24 h; actives raise or lower the signal
Summary of the method: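 Endogenous transcription factor activity was read in HepG2 cells carrying transiently transfected cis-promoter reporter units. After 24 h dosing, reporter mRNA was quantified by RT-PCR and capillary electrophoresis, and values fitted bidirectionally versus DMSO.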

[20] = target: CCAAT/enhancer-binding protein beta (Homo sapiens) (UniProt P17676); experiment: ATG_C_EBP_CIS: Attagene CIS-FACTORIAL HepG2 Assay for human CCAAT/Enhancer Binding Protein (C/EBP) beta (AID 2282927); settings: HepG2 Attagene cis-factorial transcription factor reporter; actives raise or lower the signal
Summary of the method: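 Endogenous C/EBPb-driven reporter transcripts measured in transfected human HepG2 cells at 24 h via RT-PCR and capillary electrophoresis of labelled fragments. Activity fitted in both directions relative to DMSO baseline.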

Measured: AC50

Chain of Hepatocyte nuclear factor 3-beta (Homo sapiens) (Q9Y261 whole entry, looked up): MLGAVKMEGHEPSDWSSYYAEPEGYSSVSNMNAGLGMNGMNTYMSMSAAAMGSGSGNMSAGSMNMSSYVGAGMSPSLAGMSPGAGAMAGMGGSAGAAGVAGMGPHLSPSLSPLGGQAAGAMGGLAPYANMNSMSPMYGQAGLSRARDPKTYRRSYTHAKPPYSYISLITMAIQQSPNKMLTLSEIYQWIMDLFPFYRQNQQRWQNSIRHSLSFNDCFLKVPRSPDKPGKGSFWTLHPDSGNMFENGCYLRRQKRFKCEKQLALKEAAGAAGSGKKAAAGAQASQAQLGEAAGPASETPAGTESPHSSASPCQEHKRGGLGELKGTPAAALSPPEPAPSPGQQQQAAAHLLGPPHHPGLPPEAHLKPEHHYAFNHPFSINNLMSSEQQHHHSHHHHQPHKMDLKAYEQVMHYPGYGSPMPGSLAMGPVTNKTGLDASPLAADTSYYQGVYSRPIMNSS
Chain of Retinoic acid receptor alpha (Homo sapiens) (P10276 whole entry, looked up): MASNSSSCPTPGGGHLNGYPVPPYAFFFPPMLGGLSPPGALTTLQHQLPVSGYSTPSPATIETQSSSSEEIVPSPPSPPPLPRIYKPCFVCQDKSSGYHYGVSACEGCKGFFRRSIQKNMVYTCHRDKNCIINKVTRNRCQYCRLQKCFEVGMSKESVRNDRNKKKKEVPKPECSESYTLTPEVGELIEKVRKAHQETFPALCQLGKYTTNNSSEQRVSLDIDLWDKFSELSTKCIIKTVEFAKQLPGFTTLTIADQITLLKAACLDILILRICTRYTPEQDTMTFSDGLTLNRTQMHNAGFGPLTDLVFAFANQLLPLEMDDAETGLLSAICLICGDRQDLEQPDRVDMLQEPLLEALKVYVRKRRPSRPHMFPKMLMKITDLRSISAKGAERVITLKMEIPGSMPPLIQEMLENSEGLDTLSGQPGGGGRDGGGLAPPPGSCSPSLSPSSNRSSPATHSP
Chain of CCAAT/enhancer-binding protein beta (Homo sapiens) (P17676 whole entry, looked up, the tested form may be a part): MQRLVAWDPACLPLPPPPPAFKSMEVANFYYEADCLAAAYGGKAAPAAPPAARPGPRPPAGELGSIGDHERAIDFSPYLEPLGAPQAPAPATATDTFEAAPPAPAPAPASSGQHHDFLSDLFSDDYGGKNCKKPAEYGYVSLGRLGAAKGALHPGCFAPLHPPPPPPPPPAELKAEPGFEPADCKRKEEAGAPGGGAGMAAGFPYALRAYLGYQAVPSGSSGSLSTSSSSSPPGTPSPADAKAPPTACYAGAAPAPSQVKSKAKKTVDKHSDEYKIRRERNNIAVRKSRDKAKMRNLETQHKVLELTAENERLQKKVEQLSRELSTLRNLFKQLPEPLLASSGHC
Chain of Aryl hydrocarbon receptor (Homo sapiens) (P35869 whole entry, looked up): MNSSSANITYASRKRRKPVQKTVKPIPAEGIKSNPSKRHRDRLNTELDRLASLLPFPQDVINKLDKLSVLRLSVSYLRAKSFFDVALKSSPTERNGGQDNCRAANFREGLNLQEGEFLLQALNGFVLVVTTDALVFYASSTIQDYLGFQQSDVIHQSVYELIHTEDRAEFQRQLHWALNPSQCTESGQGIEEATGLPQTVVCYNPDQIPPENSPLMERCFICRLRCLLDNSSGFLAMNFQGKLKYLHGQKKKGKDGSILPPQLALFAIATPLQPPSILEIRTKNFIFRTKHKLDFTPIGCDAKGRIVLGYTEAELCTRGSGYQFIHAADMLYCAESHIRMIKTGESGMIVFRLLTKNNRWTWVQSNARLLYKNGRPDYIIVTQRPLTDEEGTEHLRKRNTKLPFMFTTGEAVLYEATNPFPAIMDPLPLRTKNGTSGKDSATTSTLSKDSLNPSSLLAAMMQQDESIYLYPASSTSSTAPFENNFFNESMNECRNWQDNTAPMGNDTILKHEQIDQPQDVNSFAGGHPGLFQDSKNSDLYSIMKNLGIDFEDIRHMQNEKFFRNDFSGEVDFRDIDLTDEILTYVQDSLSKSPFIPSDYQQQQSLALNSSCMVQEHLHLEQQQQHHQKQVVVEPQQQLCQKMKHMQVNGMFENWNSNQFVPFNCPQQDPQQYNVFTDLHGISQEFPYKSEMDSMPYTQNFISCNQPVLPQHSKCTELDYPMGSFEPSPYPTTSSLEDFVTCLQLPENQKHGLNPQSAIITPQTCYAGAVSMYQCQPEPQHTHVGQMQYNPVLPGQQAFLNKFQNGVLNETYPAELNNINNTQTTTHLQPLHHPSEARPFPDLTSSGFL
Chain of Transcription factor E2F1 (Homo sapiens) (Q01094 whole entry, looked up): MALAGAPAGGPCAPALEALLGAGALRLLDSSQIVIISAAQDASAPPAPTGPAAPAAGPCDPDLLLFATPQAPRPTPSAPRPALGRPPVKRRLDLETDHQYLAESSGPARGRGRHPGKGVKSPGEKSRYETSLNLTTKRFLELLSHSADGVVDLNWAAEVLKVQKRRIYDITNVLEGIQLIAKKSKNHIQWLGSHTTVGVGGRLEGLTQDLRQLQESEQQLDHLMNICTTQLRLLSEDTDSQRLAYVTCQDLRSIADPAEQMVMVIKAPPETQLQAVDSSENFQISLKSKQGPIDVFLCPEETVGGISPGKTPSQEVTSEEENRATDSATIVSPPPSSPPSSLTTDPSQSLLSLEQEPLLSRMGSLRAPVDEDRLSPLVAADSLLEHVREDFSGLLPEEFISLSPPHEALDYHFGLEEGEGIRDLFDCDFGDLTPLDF

COc1ccc(-c2coc3cc(O)cc(O)c3c2=O)cc1
inactive: [2] | [5] | [7] | [8] | [9] | [10] | [11] | [12] | [13]
active: [1] 0.673 µM | [3] 27 µM | [4] 64 µM | [6] 67.2 µM

C=CC(=O)OCC(C)OCC(C)OCC(C)OC(=O)C=C (configuration not stated)
inactive: [1] | [2] | [3] | [5] | [6] | [7] | [8] | [9] | [17] | [18] | [19] | [13]
active: [14] 77.1 µM | [15] 68.8 µM | [4] 73.4 µM | [16] 68.6 µM | [10] 79.7 µM | [11] 60.1 µM | [12] 100 µM

CC1=NN(c2ccc(S(=O)(=O)O)cc2)C(=O)C1N=Nc1ccccc1 (configuration not stated)
inactive: [1] | [2] | [14] | [15] | [4] | [5] | [6] | [7] | [8] | [9] | [10] | [17] | [18] | [11] | [19] | [12] | [13]

CN1CCN(C)CC1
inactive: [1] | [2] | [14] | [15] | [4] | [5] | [6] | [7] | [16] | [9] | [10] | [17] | [18] | [11] | [19] | [12] | [13]

CC1=CCC(C(C)C)C=C1 (configuration not stated)
inactive: [1] | [2] | [20] | [4] | [5] | [6] | [8] | [16] | [9] | [10] | [17] | [11] | [12]

CCCCNC(=S)NCCCC
inactive: [1] | [2] | [3] | [4] | [5] | [6] | [7] | [8] | [16] | [9] | [10] | [17] | [18] | [11] | [19] | [12] | [13]

CCCCCCCC(=O)OCC
inactive: [1] | [2] | [14] | [15] | [3] | [4] | [5] | [6] | [7] | [16] | [9] | [10] | [17] | [18] | [11] | [19] | [12] | [13]

CC(=O)OCCc1ccccc1
inactive: [1] | [2] | [14] | [15] | [3] | [4] | [5] | [6] | [7] | [8] | [9] | [10] | [17] | [18] | [11] | [19] | [12] | [13]

CCN1CN(CC)CN(CC)C1
active: [2] 162 µM | [14] 140 µM | [15] 139 µM | [11] 175 µM
inactive: [3] | [4] | [5] | [7] | [8] | [16] | [9] | [10] | [17] | [18] | [19] | [12] | [13]

O=C(O)c1ccc2c(c1)C(=O)OC2=O
inactive: [2] | [20] | [14] | [3] | [4] | [5] | [6] | [7] | [8] | [9] | [10] | [17] | [18] | [11] | [19] | [12] | [13]

CCCCCCCCCCCCCCCCCCOS(=O)(=O)O
inactive: [2] | [20] | [15] | [6] | [7] | [8] | [16] | [10] | [11] | [12]
active: [14] 11.1 µM | [4] 20.3 µM | [5] 57.3 µM | [9] 54.7 µM | [17] 52.5 µM | [18] 26.8 µM | [19] 56.7 µM

CC1CCC(C(C)(C)S)C(=O)C1 (configuration not stated)
inactive: [2] | [20] | [14] | [15] | [3] | [4] | [5] | [6] | [7] | [8] | [16] | [9] | [10] | [17] | [11] | [12] | [13]

CCCCCCOc1ccc(N)cc1
active: [14] 155 µM | [15] 159 µM
inactive: [2] | [20] | [3] | [4] | [5] | [6] | [7] | [8] | [16] | [9] | [10] | [17] | [11] | [19] | [12]
